DAX1 inh-1 = DAX1 (NR0B1) inhibitors on StAR promoter, primary screen, cell-based, luminescence, SF-1 (NR5A1), full-length DAX-1; HEK293T StAR-luciferase reporter, SF-1/DAX-1 repression relief; inhibition, % at 6.8 µM; actives 1.1% (n = 370,000);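 active = inhibition above the mean over all tested compounds plus 3 SD, cut at about 3.6% in these data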;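 note: 0% = DAX-1 cells with DMSO and 100% = cells lacking DAX-1 with DMSO; higher inhibition means more luminescence from relief of DAX-1 repression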
hcDAF12 agonist = H. contortus DAF-12 nuclear receptor activators, primary screen, cell-based, luminescence, HEK293, lit1-tk-luc reporter; HEK293 hcDAF-12 lit1-tk-luc reporter; 0% DMSO, 100% Δ7-dafachronic acid; actives 1.4% (n = 370,000); AID 652067, 2013; activation, % at 6.8 µM;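 active = activation above the mean of all tested compounds plus 3 SD, cut at about 5.5% in these data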;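 note: 100% = response to 3 µM Δ7-dafachronic acid high control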
hgDAF12 agonist = H. glycines DAF-12 receptor agonists, primary screen, cell-based, luminescence, HEK293, GAL4 fusion, UAS-luciferase. Nuclear hormone receptor DAF-12 (Heterodera glycines), GAL4 fusion. HEK293 GAL4-hgDAF12 UAS-luciferase reporter, agonist luminescence; normalized to butyrate control. activation, % at 6.8 µM. actives 1.8% (n = 370,000);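 active = activation above a cutoff set at the mean of all screened compounds plus 3 SD, cut at about 10% in these data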;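 note: 0% = DMSO wells and 100% = sodium butyrate wells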
DAX1 inh-2 = DAX1 (NR0B1) inhibitors, primary screen, cell-based, HEK293, Gal4-DAX1, luciferase luminescence; Nuclear receptor subfamily 0 group B member 1 (Homo sapiens), P51843; HEK293 Gal4-DAX1 luciferase reporter; inhibition, % at 6.75 µM; actives 0.99% (n = 340,000);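 active = inhibition above the mean over all tested compounds plus 3 SD, cut at about 4.2% in these data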;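 note: 0% = DAX1-transfected cells with DMSO and 100% = empty-vector control cells with DMSO; inhibition shows as a rise in luminescence from relieved DAX1 repression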
Rev-erbA mod = modulators of Rev-erb alpha DNA binding, primary screen, biochemical, FITC-DNA, fluorescence polarization, uHTS; Nuclear receptor subfamily 1 group D member 1 (Homo sapiens), P20393; Rev-erbα–FITC-DNA binding, 90 min; activity, % at 10 µM; actives 0.79% (n = 370,000);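 active = activity above about 14%, limit read from the data; passing the limit was not always enough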;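 note: 0% = DMSO wells with 35 nM protein and 100% = DMSO wells with 750 nM protein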
ssDAF12 agonist = S. stercoralis DAF-12 nuclear receptor activators, primary screen, cell-based, luminescence, HEK293, GRIP1 co-expression, lit1-tk-luc; Nuclear hormone receptor DAF-12 (Strongyloides stercoralis); HEK293 ssDAF-12/GRIP1 lit1-tk-luc reporter; % of 3 µM dafachronic acid response; activation, % at 6.8 µM; actives 1% (n = 370,000); AID 652126, 2013;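 active = activation above the mean over all tested compounds plus 3 SD, cut at about 0.9% in these data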;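 note: 0% = DMSO-only wells and 100% = 3 µM delta7-dafachronic acid wells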
LXRb hcDAF ctr = LXR agonists, Gal4 luciferase reporter, confirmation, counter-screen for hcDAF-12 agonist project, cell-based, luminescence, HEK293, H. contortus campaign. HEK293 Gal4-LXR tk-luc reporter, 24 h; normalized: DMSO 0%, positive control 100%. shares compounds with hcDAF12 agonist. activation, % at 6.8 µM. 3,400 tested, under 10 active;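 active = mean percent activation of the reporter above a cutoff set as the average over tested compounds plus their standard deviation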
hcDAF12 ag = H. contortus DAF-12 receptor agonists, confirmation, cell-based, luminescence, HEK293, lit1-tk-luc, triplicate; shares compounds with hcDAF12 agonist; HEK293 hcDAF-12 lit1-tk-luc reporter; % of Δ7-dafachronic acid response; actives 61% (n = 3,400); activation, % at 6.8 µM;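 active = mean activation across triplicate tests above the threshold derived from the earlier primary screen, cut at about 5.5% in these data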;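 note: 0% = DMSO only wells and 100% = 3 µM Δ7-dafachronic acid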
* = called active by the depositor. Compounds with a hit are over-represented: about 4.8% of the library has one in this group of screens.

COC(=O)[C@]12C[C@H](CC(=O)NCCCN3CCCC3=O)C(=O)N(Cc3ccc4c(c3)OCO4)C1=C[C@H](COCc1ccccc1)O[C@@H]2C was read as DAX1 inh-1 0, hcDAF12 agonist 2, hgDAF12 agonist 1, Rev-erbA mod 1 and ssDAF12 agonist -1.
Screening OC1OC2COC(c3ccccc3)OC2C(O)C1O (stereo not given) returned DAX1 inh-1 1, hcDAF12 agonist -1, hgDAF12 agonist -2, Rev-erbA mod -1 and ssDAF12 agonist -1.
Screening Nc1ccc2nc(-c3ccc(Cl)cc3)[nH]c2c1 returned DAX1 inh-1 2, hcDAF12 agonist 7.0*, hgDAF12 agonist 4, DAX1 inh-2 2, Rev-erbA mod 0, ssDAF12 agonist 0, LXRb hcDAF ctr 1 and hcDAF12 ag 4.
O=C(Nc1ccc(F)cc1)OCc1cn(Cc2ccccc2C(F)(F)F)nn1 was read as DAX1 inh-1 -1, hcDAF12 agonist -2, hgDAF12 agonist 2, Rev-erbA mod 9 and ssDAF12 agonist -1.
`COc1ccc(-c2cc(-c3cc(C)ccc3O)[nH]n2)cc1` gave DAX1 inh-1 2, hcDAF12 agonist 7.6*, hgDAF12 agonist 8, DAX1 inh-2 3, Rev-erbA mod 4, ssDAF12 agonist 1.2*, LXRb hcDAF ctr 0 and hcDAF12 ag 3.
O=C(NNC(=S)NC(=O)c1ccccc1[N+](=O)[O-])c1ccccc1Cl was read as DAX1 inh-1 0, hcDAF12 agonist 7.2*, hgDAF12 agonist 4, DAX1 inh-2 -1, Rev-erbA mod -1, ssDAF12 agonist -1, LXRb hcDAF ctr 0 and hcDAF12 ag 0.
Cc1nc2c(-c3ccccc3)cnn2c(N2CCOCC2)c1C was read as DAX1 inh-1 3, hcDAF12 agonist 12*, hgDAF12 agonist 13*, DAX1 inh-2 3, Rev-erbA mod 6, ssDAF12 agonist 0, LXRb hcDAF ctr 1 and hcDAF12 ag 9.0*.
Screening C/C(=N/NC(=O)c1ccc(Br)o1)c1cccc(NC(=O)c2ccc(C)o2)c1 returned DAX1 inh-1 1, hcDAF12 agonist 1, hgDAF12 agonist 10, DAX1 inh-2 3, Rev-erbA mod -2 and ssDAF12 agonist 0.
Screening CC1=NN(c2ccccc2)C(=O)C1N=Nc1ccccc1 (stereo not given) returned DAX1 inh-1 1, hcDAF12 agonist 8.0*, hgDAF12 agonist 8, DAX1 inh-2 2, Rev-erbA mod 0, ssDAF12 agonist 0, LXRb hcDAF ctr 1 and hcDAF12 ag 11*.
Screening CN(C)CCCNc1c2c(nc3ccccc13)CCC2 returned DAX1 inh-1 1, hcDAF12 agonist 7.0*, hgDAF12 agonist 2, DAX1 inh-2 0, Rev-erbA mod -4, ssDAF12 agonist -1, LXRb hcDAF ctr 0 and hcDAF12 ag 5.
For Cc1nc(N2CCN(c3ccccn3)CC2)c2c(C)c(C(=O)Nc3ccc(F)cc3F)sc2n1 the results were DAX1 inh-1 0, hcDAF12 agonist 0, hgDAF12 agonist 1, DAX1 inh-2 1, Rev-erbA mod 4 and ssDAF12 agonist -1.

Assay outcomes: PubChem, several laboratories
